# Measurements reported in PubChem BioAssay (NCI).
# This is part of a sample that, as a whole, favours compounds with a hit. Of some 83,000 tested, about 20% had one in any assay.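 Negative percent growth values reflect cell death: -40 means 40% of the cells present at the start died, and -100 means all died.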 The source made the active and inactive calls. How the source made its calls: active means growth percent below 10; inactive means the rest.
# Tested on: ACHN renal
# Test: NCI-60 one-dose screen, 48 h (100 = growth as untreated, 0 = no growth, -100 = all killed)
# Conditions: 10 µM unless noted
row,Compound,growth
1,CCOC(=O)/C=C1\S/C(=N\Nc2cc(=O)[nH]c3ccc(Cl)cc23)N(c2ccccc2)C1=O,91.6% (inactive)
2,COc1cccc(NC(=O)Cn2cc(CN3CCN(c4ccnc5cc(Cl)ccc45)CC3)nn2)c1,85% (inactive)
3,COc1cc(N2C(=O)[C@H](O)C2c2ccc(SC)cc2)cc(OC)c1OC (stereo partly specified),31.8% (inactive)
4,CSc1nnc(-c2cnn3c2NC(c2ccccc2)C3)n1-c1ccc(C(F)(F)F)cc1 (stereo unspecified),52.3% (inactive)
5,N=C(N)c1ccc(-c2ccc(-c3ccc(F)cc3)o2)o1,27.2% (inactive)
6,CC1=NN(c2nc(SCC(=O)Nc3nc4ccc(C)cc4s3)nc(-c3ccccc3)c2C#N)C(=O)C1,96.3% (inactive)
7,C/C(Nc1ccc(Cl)c(Cl)c1)=C1\CCOC1=O,79.7% (inactive)
8,N#Cc1cccc(-c2c(-c3ccc4ccccc4c3)oc3ccccc3c2=O)c1,55.9% (inactive)
9,CC(C)N1CCN(Cc2ccc3c(NNC(=O)c4ccccc4)nc4cc(F)ccc4n23)CC1,10.8% (inactive)
10,O=S(=O)(NCCCNc1nccc(-c2c(-c3ccc(F)c(O)c3)nc3occn23)n1)c1ccccc1,70.1% (inactive)
11,O=C1NCCC12CCN(c1c(Cl)cncc1-c1ccc(O)cc1)CC2,70.2% (inactive)
12,Cc1cccnc1NC(=S)Nc1ncccc1C,109% (inactive)
13,COc1ccc2c3c([nH]c2c1)C(=O)c1nc(C)ccc1C3=O,35% (inactive)
14,CC1Cc2c(Cl)ncnc2N(C)c2ccc(F)cc21 (stereo unspecified),103% (inactive)
15,O=C1c2cc(Cl)ccc2S(=O)(=O)c2c(NCCCNCCO)nc3ccccc3c21,-99.9% (active)
16,O=C(c1ccc(Cl)cc1)N1CCN(c2ccnc3cc(Cl)ccc23)CC1,85.8% (inactive)
17,Cc1nnc(NC(=O)c2nc(S(=O)(=O)Cc3ccc(F)cc3)ncc2Cl)s1,96.5% (inactive)
18,COc1ccc2[nH]cc(-c3nc(-c4cn(C)c5c(Cl)nccc45)cs3)c2c1,22.6% (inactive)
19,COc1ccc(/C(C)=C(/c2ccc(OCCCN(C)C)cc2)c2ccc(OC(=O)Cc3ccccc3)cc2)cc1,87.2% (inactive)
20,CCOc1nc(-c2ccccc2)cc2c(O)c(C(=O)NN)[nH]c(=O)c12,107% (inactive)
21,Cn1c(=O)c2[nH]c(N/N=C/c3ccccc3Br)nc2n(C)c1=O,105% (inactive)
22,Clc1ccc(Sc2cnc(-c3ccccc3)o2)cc1,99.7% (inactive)
23,O=C(Nc1nn(-c2ccc(Cl)cc2Cl)nc1-c1ccccc1)c1ccccc1,94.8% (inactive)
24,Cc1ccc(/C=N/Nc2nc(Nc3ccccc3)nc(-n3nc(C)cc3C)n2)cc1,35.5% (inactive)
25,O=C(Nc1cc(Cl)ccc1O)c1ccc(Nc2ccnc(C(F)(F)F)c2)cc1,23.7% (inactive)
26,CC(C)(C)c1cc(-c2nc3ccc(N4CCN(S(C)(=O)=O)CC4)cc3[nH]2)cc(C(C)(C)C)c1O,72.4% (inactive)
